Abs 340nm = absorbance at 340 nm | AID 708 | fold change at 10 µM | compound absorbance at 340 nm, fold over control | 65,000 tested, under 10 active;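 active = at 10 µM dose, initial 340 nm absorbance at least 2 fold that of control wells; inactive = change under 2 fold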;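 also: initial absorbance extrapolated from kinetic A340 decline of NADH oxidation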
Spn DPM-DC inh = inhibitors of Streptococcus pneumoniae diphosphomevalonate decarboxylase. AID 556. calls only at 10 µM. hit rate 0.49% among 65,000. purified DPM-DC, PK/LDH coupled NADH fluorescence;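 active = the 320 compounds with the highest percent inhibition in the single-dose primary screen, excluding strongly autofluorescent ones, cut at about 32% in these data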;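 also: kinetic rate of NADH fluorescence loss reporting ADP formed by the decarboxylase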
MK inhibit = blocks S. pneumoniae mevalonate kinase. purified MK, PK/LDH-coupled NADH absorbance 340 nm. inhibition, % at 10 µM. hit rate 0.48% among 65,000;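 active = ranked among the strongest by inhibition in the single 10 µM screen, a fixed top-ranked set picked for dose follow-up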
NADH enzymes = inhibitors of enzymes used to reach an NAD/NADH endpoint; hit rate 0.02% among 65,000; coupled PK/LDH NADH assays, four targets; IC50, µM (highest dose often 10 µM);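 active = single-dose screening hits from any of four coupled enzyme assays that gave an IC50 when retested across doses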;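 also: the DPM-DC format reads NADH fluorescence rather than 340 nm absorbance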
Fluor 339 460 = intrinsic fluorescence of library compounds, ex339/em460 – biochemical, MLSMR library, data from DPM-DC assay, artefact control, profiling panel; compound autofluorescence, ex339/em460 nm, NADH buffer; active compounds read high; 1 = no-compound wells, NADH background; hit rate 5.5% among 65,000; fluorescence fold increase at 10 µM;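 active = at 10 µM, mean starting fluorescence two-fold or more over control wells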;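 also: signal is the first read of a kinetic run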
Spn PMK inh = S. pneumoniae PMK inhibition. inhibition, % at 10 µM. purified PMK, PK/LDH-coupled NADH absorbance 340 nm. AID 539. hit rate 0.49% among 65,000;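 active = top-ranked compounds by inhibition in the single 10 µM screen, taking a fixed number of the strongest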
Hits are given with their value; i = inactive; nt = no result given; + = active, no number. Sampled rows, rich in hits. Any-hit rate of the full collection: about 6.8%.

SMILES	Abs 340nm	Spn DPM-DC inh	MK inhibit	NADH enzymes	Fluor 339 460	Spn PMK inh
Cc1ccccc1Nc1cc2ccccc2c(=O)[nH]1	i	nt	i	i	2.8	i
N#Cc1nc(-c2ccccc2F)oc1NC1CCCCC1	i	nt	i	i	2.1	i
Cn1c(/C=N/c2nc3ccccc3[nH]2)nc2ccccc21	i	i	i	i	i	i
O=C(NCc1cccs1)c1cc2ccccc2o1	i	i	i	i	i	i
Cc1cc(NC(=O)c2cnn3c(C(F)F)cc(-c4ccccc4)nc23)no1	i	i	i	i	i	i
Cc1c(Cc2ccccc2)c(=O)oc2c(CN(C)C)c(O)c(Cl)cc12	i	nt	i	i	3.8	i
O=C(Nc1ccc(-c2nc3ncccc3o2)cc1)c1ccco1	i	+	i	i	2.6	i
COc1ccccc1N1CCN(C(=O)c2cnn3cccnc23)CC1	i	i	i	i	i	i
CCOC(=O)CC(=O)CSc1nc2c(c(C)c1C#N)CCC2	i	i	i	i	2.7	i
COC(=O)c1c(C#N)c(N)nc2c1CCC2	i	nt	i	i	3	i
Cc1ccc2oc(=O)cc(CN3CCOCC3)c2c1	i	i	i	i	i	i
COc1ccccc1NC(=O)c1ccccc1NS(=O)(=O)N1CCCC1	i	i	i	i	i	i
CCn1nc(C(=O)N2CCN(Cc3ccc4c(c3)OCO4)CC2)c2ccccc2c1=O	i	i	i	i	i	i
CCOC(=O)C1CCN(c2ncnc3c2[nH]c2cccc(OC)c23)CC1	i	nt	i	i	3.7	i
Cc1cccc(OCCCc2c(C)n[nH]c2C)c1	i	i	i	i	i	26
O=S(=O)(Nc1cccc2ccccc12)N1CCCC1	i	i	i	i	2.5	i
CCCC(=O)N1CCN(c2nc(CC(C)C)c3c(c2C#N)CCC3)CC1	i	nt	i	i	2.2	i
Cc1ccc(CSC2=NCCN2C(=O)C2CC2)cc1	i	i	i	i	i	i
CCOC(=O)c1ccc2[nH]c(C)cc(=O)c2c1	i	nt	i	i	2.1	i
CCOc1cccc(C(=O)Nc2cccc(-c3nnc(-c4ccc(C)cc4)o3)c2)c1	i	nt	i	i	3.6	i
COc1cc2c(cc1OC)-c1cc(N3CCCc4ccccc43)nc(=O)n1CC2	i	i	i	i	i	i
Cc1nn(-c2ccccc2)c(N2CCCC2)c1/C=N/n1cnc2scc(-c3ccccc3)c2c1=O	i	i	i	i	3.5	i
Cc1cc2nc3c(c(=O)n2[nH]1)CCCC3	i	i	i	i	i	i
O=C(Cc1cc(=O)oc2cc(O)ccc12)NCC1CCC(C(=O)O)CC1 (centres undefined)	i	nt	i	i	3.9	i
c1ccc(-c2noc(-c3cccc4ccccc34)n2)cc1	i	i	i	i	2.5	i
SMILES	Abs 340nm	Spn DPM-DC inh	MK inhibit	NADH enzymes	Fluor 339 460	Spn PMK inh
COc1ccccc1C(=O)Nc1c2c(nn1-c1cccc(C)c1C)CS(=O)C2 (centres undefined)	i	i	i	i	i	i
Cc1c(OC(=O)CNC(=O)OC(C)(C)C)ccc2c3c(c(=O)oc12)CCC3	i	nt	i	i	3.9	i
O=C(Cn1cc(C(F)(F)F)ccc1=O)N1CCN(S(=O)(=O)c2ccccc2)CC1	i	i	i	i	i	27
COc1ccc(NC(=O)CSc2nnc(Cn3c(=O)sc4ccccc43)n2C)c(OC)c1	i	i	i	i	i	i
CCOC(=O)c1ccccc1NC(=O)c1ccc(Cl)c(S(=O)(=O)N2CCOCC2)c1	i	i	i	i	i	i
CCc1cc2c(=O)c(-c3nc4ccccc4n3C)coc2c(CN2CCN(C)CC2)c1O	i	i	i	i	2.6	i
COc1ccc(NC(=O)CN2c3cccc4cccc(c34)S2(=O)=O)cc1	i	i	i	i	2.3	i
CCOc1ccc(-n2c(=S)sc3c(=O)[nH]c(SCC(=O)NCc4ccco4)nc32)cc1	i	i	i	i	i	i
COc1ccc(S(=O)(=O)N2CCOCC2)c(Cl)c1Cl	i	i	i	i	i	i
Cc1cc(C)cc(N(CC(=O)NCc2cccnc2)S(C)(=O)=O)c1	i	i	i	i	i	i
CC(C)(C)NS(=O)(=O)c1ccc(NS(=O)(=O)c2ccc(F)cc2)cc1	i	i	i	i	i	26.0
CCCCc1cc2c(c(NC(C)=O)n1)c(=O)oc1ccccc12	i	i	i	i	i	i
CN(C)CCNc1oc(-c2ccccc2F)nc1C#N	i	nt	i	i	2.5	i
Cc1sc2ncn(CC(=O)OC(C)C(=O)NC(C)(C)C)c(=O)c2c1C (centres undefined)	i	i	i	i	i	i
CCN(CC)c1ccc2cc(NC(=O)CCC(=O)O)c(=O)oc2c1	i	nt	i	i	3	i
O=C(CSc1nc2nc(-c3cccs3)cc(C(F)(F)F)c2c(=O)[nH]1)NCc1ccco1	i	nt	i	i	4.9	i
COc1ccc(-c2nnc3ccc(SCC(=O)N4CCCC4)nn23)cc1	i	i	i	i	i	i
CCN(CC)S(=O)(=O)c1ccc(NC(=O)Cn2c(=O)sc3ccccc32)cc1	i	i	i	i	i	i
CCOC(=O)c1ccc(NC(=O)CN2C(=O)CSC2=O)cc1	i	i	i	i	i	i
COc1ccc(-c2cc(C(F)(F)F)nc(S(=O)(=O)CCC(=O)N3CCOCC3)n2)cc1	i	i	i	i	2.8	i
Cc1cc(C)c2c(CC(=O)Nc3nccs3)coc2c1	i	i	i	i	i	i
COC(=O)Cn1ncc2c(C)n(Cc3ccccc3)c(C)c2c1=O	i	i	i	i	i	i
COc1ccc(S(=O)(=O)C(C#N)c2nc3ccccc3nc2N2CCCCC2)cc1 (centres undefined)	i	i	i	i	i	i
Cc1ccc(S(=O)(=O)C(C#N)c2nc3ccccc3nc2N2CCC(C)CC2)cc1 (centres undefined)	i	i	i	i	i	i
O=C1CCC(c2ccccc2)N1C(=O)c1cccnc1 (centres undefined)	i	i	i	i	i	i
SMILES	Abs 340nm	Spn DPM-DC inh	MK inhibit	NADH enzymes	Fluor 339 460	Spn PMK inh
O=C(O)c1ccc(C2CCCCC2)cn1	i	i	i	i	i	i
Cc1cc(NC(=O)CC(CN(C)S(=O)(=O)c2ccccc2)c2ccccc2)no1 (centres undefined)	i	i	i	i	i	i
O=C(c1cc2nc(-c3ccco3)cc(C(F)(F)F)n2n1)N1CCN(c2ccccc2)CC1	i	i	i	i	i	i
COc1ccc(CCNc2oc(-c3ccc(OC)c(OC)c3)nc2C#N)cc1	i	nt	i	i	3.9	i
Cc1cc(C)n2nc(S(=O)(=O)NC3CCCCC3)nc2n1	i	i	i	i	i	i
CCc1nc(N2CCOCC2)c(C#N)c2c1COC(C)(C)C2	i	nt	i	i	3.7	i
COc1ccc(-c2nnc(NC(=O)C(C)C)s2)c(OC)c1	i	nt	i	i	2.1	i
CSc1nnc(-c2cc3ccccc3cc2O)n1C	i	nt	i	i	2.3	i

Assay outcomes deposited in PubChem BioAssay by SRMLSC.
